# Test results as given in PubChem BioAssay (NCATS).
# Results filed as inconclusive are left out. Unmarked numbers belong to inactive results. Activity calls are given as the source filed them. Calls come from the whole dose curve; as a rule, active = well fitted curve in the direction sought with a large enough effect; inconclusive = small, poorly fitted or top-dose-only effect, or another doubt; inactive = no such curve, though single readings can be large; an effect the other way counts as inactive or inconclusive.
# Tests used:
# [1] = BET inhibitor-based combinations targeting novel dependencies in MECOM-rearranged (r) AML: SET-2 cell line (AID 2202231); conditions: SET-2 AML cells viability, CellTiter-Glo luminescence, 48 h; viability: active compounds read low, concentration not given here; note: nearly all actives have a fitted effect of over 35% in size;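 for viability: plate controls were DMSO treated cells for no effect and wells without cells for full effect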
# In short: (§1)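 Here, 11-point titrations of each agent were applied to 500 seeded cells and incubated 48 hr; CellTiter-Glo signal, scaled against DMSO and empty wells, was integrated as AUC, then Z-scored within the individual line.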
# [2] = BET inhibitor-based combinations targeting novel dependencies in MECOM-rearranged (r) AML: OCI-AML3 cell line (AID 2202232); conditions: Potency: OCI-AML3 viability; note: nearly all actives have a fitted effect of over 35% in size;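 for viability (% of control): series mostly up to about 46 µM; plate controls were DMSO vehicle wells for no effect and wells without cells for full effect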
# In short: as §1
# [3] = BET inhibitor-based combinations targeting novel dependencies in MECOM-rearranged (r) AML: MV-4-11 cell line (AID 2202233); note: nearly all actives have a fitted effect of over 45% in size;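 for viability, % of control: plate controls were DMSO for no effect and blank wells for full effect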
# In short: (§2)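 Normalized to DMSO and empty-well controls, the luminescence data from CellTiter-Glo after 48 hr drug exposure were fitted across 11 concentrations. Reported metrics are area under the dose-response curve and its Z-transformed form.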
# [4] = BET inhibitor-based combinations targeting novel dependencies in MECOM-rearranged (r) AML: HNT-34 cell line (AID 2202234); note: nearly all actives have a fitted effect of over 35% in size;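 for viability (% of control): plate controls were vehicle wells for no effect and cell-free wells for full effect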
# In short: as §2
# [5] = BET inhibitor-based combinations targeting novel dependencies in MECOM-rearranged (r) AML: UCSD-AML1 cell line (AID 2202235); note: nearly all actives have a fitted effect of over 40% in size;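 for viability (% of control): series mostly up to about 46 µM; plate controls were DMSO vehicle wells for no effect and blank wells for full effect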
# In short: as §2
# [6] = BET inhibitor-based combinations targeting novel dependencies in MECOM-rearranged (r) AML: AML-191 cell line (AID 2202236; note: nearly all actives have a fitted effect of over 35% in size;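 for viability (% of control): plate controls were vehicle wells for no effect and wells without cells for full effect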)
# In short: as §1
# [7] = BET inhibitor-based combinations targeting novel dependencies in MECOM-rearranged (r) AML: AML-194 cell line (AID 2202237; note: nearly all actives have a fitted effect of over 40% in size;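 for viability (% of control): plate controls were vehicle wells for no effect and wells without cells for full effect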)
# In short: as §1
# Potency is the fitted concentration of half-maximal effect.
SMILES,viability [1] [%],Potency [2],Potency [3],Potency [4],Potency [5],Potency [6],Potency [7],Potency [1],viability (% of control) [2],"viability, % of control [3]",viability (% of control) [4],viability (% of control) [5],viability (% of control) [6],viability (% of control) [7]
N#Cc1ccnc(N2C(=O)CC[C@H]2C(=O)N(c2cncc(F)c2)C(C(=O)NC2CC(F)(F)C2)c2ccccc2Cl)c1 (some centres not stated),91.5,inactive,inactive,inactive,inactive,inactive,inactive,–,–,–,–,–,–,–
CC1(N)CCN(c2cnc(-c3cccc(Cl)c3Cl)c(N)n2)CC1,110,inactive,2880 nM (active),inactive,inactive,inactive,inactive,–,–,–,–,–,–,–
Cc1ccc(Sc2ccccc2N2CCNCC2)c(C)c1,–,20900 nM (active),20900 nM (active),16600 nM (active),16600 nM (active),18600 nM (active),11800 nM (active),18600 nM (active),–,–,–,–,–,–
C[C@H](CCC(=O)O)[C@H]1CC[C@H]2[C@@H]3[C@@H](O)C[C@@H]4C[C@H](O)CC[C@]4(C)[C@H]3CC[C@]12C,111,inactive,inactive,inactive,inactive,inactive,inactive,–,–,–,–,–,–,–
COC(=O)/C=C/C(=O)OC,117,inactive,inactive,inactive,inactive,inactive,inactive,–,–,–,–,–,–,–
CCN(CC)CCNc1ccc(C)c2sc3ccccc3c(=O)c12,–,14800 nM (active),7420 nM (active),16600 nM (active),16600 nM (active),16600 nM (active),16600 nM (active),18600 nM (active),–,–,–,–,–,–
C=CC(=O)Nc1cccc(Oc2nc(Nc3ccc(N4CCN(C)CC4)c(F)c3)nc3[nH]ccc23)c1,–,8330 nM (active),742 nM (active),1320 nM (active),4680 nM (active),5900 nM (active),6610 nM (active),14800 nM (active),–,–,–,–,–,–
CO[C@H]1/C=C\C=C(\C)C(=O)NC2=CC(=O)C(NCCN(C)C)=C(C[C@@H](C)C[C@H](OC)[C@H](O)[C@@H](C)/C=C(/C)[C@@H]1OC(N)=O)C2=O,–,118 nM (active),29.5 nM (active),417 nM (active),296 nM (active),1050 nM (active),662 nM (active),2950 nM (active),–,–,–,–,–,–
C[C@H]1C[C@H]2[C@@H]3CCC4=CC(=O)C=C[C@]4(C)[C@H]3C(=O)C[C@]2(C)[C@@]1(O)C(=O)CO,116,inactive,inactive,inactive,inactive,inactive,inactive,–,–,–,–,–,–,–
CCC1=C[C@@H]2CN(C1)Cc1c([nH]c3ccccc13)[C@@](C(=O)OC)(c1cc3c(cc1OC)N(C)[C@H]1[C@@](O)(C(=O)OC)[C@H](OC(C)=O)[C@]4(CC)C=CCN5CC[C@]31[C@@H]54)C2,–,257 nM (active),323 nM (active),229 nM (active),407 nM (active),645 nM (active),645 nM (active),7230 nM (active),–,–,–,–,–,–
C=C1C(=O)O[C@@H]2[C@H]3O[C@]3(C)CC/C=C(\C)CC[C@@H]12,–,6610 nM (active),5250 nM (active),7420 nM (active),10500 nM (active),9340 nM (active),11800 nM (active),11800 nM (active),–,–,–,–,–,–
CN[C@H]1CN(c2ccc3c(=O)c(C(=O)O)cn(-c4nccs4)c3n2)C[C@@H]1OC,–,1080 nM (active),270 nM (active),679 nM (active),855 nM (active),1350 nM (active),1520 nM (active),2410 nM (active),–,–,–,–,–,–
COc1cc2c3c(n(CCCN4CCOCC4)c(=O)c2cc1OC)-c1cc2c(cc1C3=O)OCO2,–,33.2 nM (active),83.3 nM (active),93.4 nM (active),93.4 nM (active),105 nM (active),417 nM (active),105 nM (active),–,–,–,–,–,–
COc1cc2c(cc1OC)CN(CCc1ccc(-n3nnc(-c4cc(OC)c(OC)cc4NC(=O)c4cc(=O)c5ccccc5o4)n3)cc1)CC2,116,–,–,–,–,–,–,–,94.2% [at 0.315 µM],93.2% [at 0.315 µM],93.8% [at 0.315 µM],106% [at 0.315 µM],99.1% [at 0.315 µM],95.7% [at 0.315 µM]
CCCCCN(C)CCC(O)(P(=O)(O)O)P(=O)(O)O,124,–,–,–,–,–,–,–,118% [at 5.12 µM],131% [at 5.12 µM],109% [at 5.12 µM],109% [at 5.12 µM],111% [at 5.12 µM],115% [at 5.12 µM]
CC1(C)O[C@@H]2C[C@H]3[C@@H]4CCC5=CC(=O)C=C[C@]5(C)[C@H]4[C@@H](O)C[C@]3(C)[C@]2(C(=O)CO)O1,114,inactive,inactive,inactive,inactive,inactive,332 nM (active),–,–,–,–,–,–,–
